According to ChEMBL document CHEMBL1961873, “Compounds: GSK PKIS; Assays: Nanosyn kinase panel” (2012):

How the values were obtained:
[1] = molecular target: Mitogen-activated protein kinase kinase kinase kinase 4 (Homo sapiens) (UniProt O95819); conditions: at 1 µM;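 note: reported figure is an averaged inhibition value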
[2] = molecular target: Dual specificity mitogen-activated protein kinase kinase 1 (Homo sapiens) (UniProt Q02750); conditions: at 0.1 µM
[3] = molecular target: Dual specificity mitogen-activated protein kinase kinase 1 (Homo sapiens) (UniProt Q02750); conditions: at 1 µM
[4] = molecular target: Misshapen-like kinase 1 (Homo sapiens) (UniProt Q8N4C8); conditions: at 0.1 µM
Chain of Misshapen-like kinase 1 (Homo sapiens) (Q8N4C8 whole entry, looked up): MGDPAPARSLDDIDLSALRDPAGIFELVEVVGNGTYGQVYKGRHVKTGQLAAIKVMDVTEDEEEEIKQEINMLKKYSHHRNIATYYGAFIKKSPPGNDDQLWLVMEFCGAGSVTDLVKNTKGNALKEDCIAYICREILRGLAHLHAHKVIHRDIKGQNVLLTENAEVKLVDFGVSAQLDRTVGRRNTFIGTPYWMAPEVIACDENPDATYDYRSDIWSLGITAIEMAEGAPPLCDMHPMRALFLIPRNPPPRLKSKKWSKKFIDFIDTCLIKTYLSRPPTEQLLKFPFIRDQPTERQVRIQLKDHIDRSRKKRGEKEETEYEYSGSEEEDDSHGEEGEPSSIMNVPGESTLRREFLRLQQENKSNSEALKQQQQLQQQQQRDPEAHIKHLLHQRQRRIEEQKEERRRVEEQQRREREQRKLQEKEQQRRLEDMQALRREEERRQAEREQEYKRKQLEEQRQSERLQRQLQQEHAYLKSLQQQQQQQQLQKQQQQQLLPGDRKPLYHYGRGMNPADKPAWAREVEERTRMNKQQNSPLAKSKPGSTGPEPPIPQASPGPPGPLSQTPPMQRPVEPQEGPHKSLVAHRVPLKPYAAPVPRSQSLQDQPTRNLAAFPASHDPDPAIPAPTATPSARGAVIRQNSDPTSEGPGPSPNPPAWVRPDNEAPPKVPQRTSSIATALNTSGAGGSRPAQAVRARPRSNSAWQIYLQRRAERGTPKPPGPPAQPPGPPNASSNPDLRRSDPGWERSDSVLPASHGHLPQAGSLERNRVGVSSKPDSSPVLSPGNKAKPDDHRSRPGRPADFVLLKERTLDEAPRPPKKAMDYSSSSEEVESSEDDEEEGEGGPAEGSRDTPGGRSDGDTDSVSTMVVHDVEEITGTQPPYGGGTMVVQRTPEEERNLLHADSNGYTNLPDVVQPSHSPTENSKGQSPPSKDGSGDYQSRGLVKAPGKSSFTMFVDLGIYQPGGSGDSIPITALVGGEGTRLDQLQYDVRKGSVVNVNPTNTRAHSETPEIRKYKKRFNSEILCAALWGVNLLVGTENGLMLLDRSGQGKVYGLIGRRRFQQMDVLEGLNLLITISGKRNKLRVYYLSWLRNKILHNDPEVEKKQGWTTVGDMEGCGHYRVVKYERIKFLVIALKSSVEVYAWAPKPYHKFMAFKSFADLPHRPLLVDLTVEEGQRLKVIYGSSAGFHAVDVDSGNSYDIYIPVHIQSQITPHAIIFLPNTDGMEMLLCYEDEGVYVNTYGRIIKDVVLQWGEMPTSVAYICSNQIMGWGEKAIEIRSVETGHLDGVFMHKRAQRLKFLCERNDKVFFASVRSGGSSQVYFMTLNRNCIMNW

[5] = molecular target: Misshapen-like kinase 1 (Homo sapiens) (UniProt Q8N4C8); conditions: at 1 µM
[6] = molecular target: T1, Serine/threonine-protein kinase 4 (Homo sapiens) (UniProt Q13043); conditions: at 0.1 µM
T1 sequence (whole entry): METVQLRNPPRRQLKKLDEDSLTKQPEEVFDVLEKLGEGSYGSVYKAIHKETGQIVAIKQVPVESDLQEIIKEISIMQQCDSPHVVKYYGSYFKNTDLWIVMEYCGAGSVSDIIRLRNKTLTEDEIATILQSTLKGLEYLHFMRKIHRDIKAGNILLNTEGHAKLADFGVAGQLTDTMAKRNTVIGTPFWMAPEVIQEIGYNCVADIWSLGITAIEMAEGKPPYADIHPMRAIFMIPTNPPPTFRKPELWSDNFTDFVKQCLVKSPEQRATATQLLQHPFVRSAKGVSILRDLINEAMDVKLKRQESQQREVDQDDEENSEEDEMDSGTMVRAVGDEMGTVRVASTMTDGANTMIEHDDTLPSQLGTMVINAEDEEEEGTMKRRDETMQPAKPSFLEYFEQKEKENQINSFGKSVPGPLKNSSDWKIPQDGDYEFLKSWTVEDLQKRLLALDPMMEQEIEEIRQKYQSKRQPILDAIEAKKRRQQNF

[7] = molecular target: T1, Serine/threonine-protein kinase 4 (Homo sapiens); conditions: at 1 µM
[8] = molecular target: T2, Serine/threonine-protein kinase 3 (Homo sapiens) (UniProt Q13188); conditions: at 0.1 µM
T2 sequence (whole entry): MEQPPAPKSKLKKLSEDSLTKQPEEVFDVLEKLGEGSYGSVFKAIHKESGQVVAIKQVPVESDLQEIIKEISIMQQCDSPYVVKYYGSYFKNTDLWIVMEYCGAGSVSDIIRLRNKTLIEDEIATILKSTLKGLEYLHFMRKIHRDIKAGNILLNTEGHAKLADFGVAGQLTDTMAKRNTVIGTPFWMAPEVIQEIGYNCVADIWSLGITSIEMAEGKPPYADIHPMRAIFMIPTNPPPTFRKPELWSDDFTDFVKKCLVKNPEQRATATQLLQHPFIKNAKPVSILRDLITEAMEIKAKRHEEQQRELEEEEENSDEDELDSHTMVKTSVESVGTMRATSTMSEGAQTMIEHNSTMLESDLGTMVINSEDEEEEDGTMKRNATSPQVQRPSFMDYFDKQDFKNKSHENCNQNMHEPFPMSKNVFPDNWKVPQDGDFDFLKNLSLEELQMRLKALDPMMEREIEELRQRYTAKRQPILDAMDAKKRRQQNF

[9] = molecular target: T2, Serine/threonine-protein kinase 3 (Homo sapiens); conditions: at 1 µM
[10] = molecular target: Serine/threonine-protein kinase 26 (Homo sapiens) (UniProt Q9P289); conditions: at 0.1 µM
Chain of Serine/threonine-protein kinase 26 (Homo sapiens) (Q9P289 2-416 limits assumed): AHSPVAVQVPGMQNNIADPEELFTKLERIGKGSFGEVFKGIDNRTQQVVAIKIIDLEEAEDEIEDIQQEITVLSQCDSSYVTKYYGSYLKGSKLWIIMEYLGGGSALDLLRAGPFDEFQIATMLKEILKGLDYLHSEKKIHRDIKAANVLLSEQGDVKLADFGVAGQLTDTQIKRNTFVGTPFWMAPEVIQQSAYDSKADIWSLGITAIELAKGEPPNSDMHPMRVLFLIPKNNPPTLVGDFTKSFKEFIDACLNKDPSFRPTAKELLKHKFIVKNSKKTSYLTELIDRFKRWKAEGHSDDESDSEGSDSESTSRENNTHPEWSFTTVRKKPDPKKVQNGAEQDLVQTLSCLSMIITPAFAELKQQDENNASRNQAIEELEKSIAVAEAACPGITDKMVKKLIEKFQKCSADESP

Chain of Dual specificity mitogen-activated protein kinase kinase 1 (Homo sapiens) (Q02750 whole entry): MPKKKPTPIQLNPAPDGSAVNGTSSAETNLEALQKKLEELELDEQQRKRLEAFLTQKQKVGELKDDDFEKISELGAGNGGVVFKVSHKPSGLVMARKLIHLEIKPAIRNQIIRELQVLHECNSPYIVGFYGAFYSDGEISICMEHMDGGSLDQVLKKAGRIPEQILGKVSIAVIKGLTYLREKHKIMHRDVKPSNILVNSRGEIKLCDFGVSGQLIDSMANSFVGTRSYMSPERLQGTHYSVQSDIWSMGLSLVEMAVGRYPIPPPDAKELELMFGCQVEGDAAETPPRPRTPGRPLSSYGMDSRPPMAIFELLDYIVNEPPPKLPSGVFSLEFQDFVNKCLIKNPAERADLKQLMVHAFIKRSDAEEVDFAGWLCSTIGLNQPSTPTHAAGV
Chain of Mitogen-activated protein kinase kinase kinase kinase 4 (Homo sapiens) (O95819 2-1239 limits assumed): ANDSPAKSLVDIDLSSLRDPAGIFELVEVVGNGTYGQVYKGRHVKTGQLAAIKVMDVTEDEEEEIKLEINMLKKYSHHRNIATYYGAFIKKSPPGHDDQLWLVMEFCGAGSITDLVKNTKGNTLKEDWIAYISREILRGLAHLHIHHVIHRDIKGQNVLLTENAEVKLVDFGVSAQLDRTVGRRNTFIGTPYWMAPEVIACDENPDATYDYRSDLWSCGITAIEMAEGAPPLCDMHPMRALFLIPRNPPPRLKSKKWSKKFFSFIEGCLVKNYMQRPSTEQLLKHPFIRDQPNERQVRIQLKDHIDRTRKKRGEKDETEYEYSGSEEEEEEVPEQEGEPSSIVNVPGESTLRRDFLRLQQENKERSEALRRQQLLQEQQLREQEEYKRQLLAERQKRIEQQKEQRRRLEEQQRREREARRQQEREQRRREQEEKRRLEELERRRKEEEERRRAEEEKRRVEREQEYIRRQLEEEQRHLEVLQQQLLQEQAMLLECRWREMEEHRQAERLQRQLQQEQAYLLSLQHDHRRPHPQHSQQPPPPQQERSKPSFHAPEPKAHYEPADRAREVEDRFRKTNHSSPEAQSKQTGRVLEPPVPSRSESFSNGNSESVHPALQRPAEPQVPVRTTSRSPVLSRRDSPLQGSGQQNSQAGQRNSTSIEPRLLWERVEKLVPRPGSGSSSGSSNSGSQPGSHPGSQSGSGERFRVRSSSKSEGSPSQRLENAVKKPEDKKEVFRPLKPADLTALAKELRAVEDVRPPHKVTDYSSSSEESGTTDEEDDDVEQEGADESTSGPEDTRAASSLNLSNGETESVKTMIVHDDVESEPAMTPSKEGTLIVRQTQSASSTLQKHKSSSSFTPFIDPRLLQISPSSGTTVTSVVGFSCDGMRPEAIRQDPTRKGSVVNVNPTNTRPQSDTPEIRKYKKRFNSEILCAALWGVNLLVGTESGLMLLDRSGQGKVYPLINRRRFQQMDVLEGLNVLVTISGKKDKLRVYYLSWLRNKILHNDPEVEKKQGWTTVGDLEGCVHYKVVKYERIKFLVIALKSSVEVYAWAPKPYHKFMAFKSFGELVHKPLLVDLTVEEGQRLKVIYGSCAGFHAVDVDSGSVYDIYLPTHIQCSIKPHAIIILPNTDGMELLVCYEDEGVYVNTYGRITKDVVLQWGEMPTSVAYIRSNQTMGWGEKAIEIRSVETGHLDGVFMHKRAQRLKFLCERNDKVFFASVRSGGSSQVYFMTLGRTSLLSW

| SMILES | inhibition [1] [%] | inhibition [2] [%] | inhibition [3] [%] | inhibition [4] [%] | inhibition [5] [%] | inhibition [6] [%] | inhibition [7] [%] | inhibition [8] [%] | inhibition [9] [%] | inhibition [10] [%] |
| --- | --- | --- | --- | --- | --- | --- | --- | --- | --- | --- |
| CCn1c(-c2nonc2N)nc2ccc(F)cc21 | 9.77 | 9.94 | 7.03 | 6.88 | 9.59 | 5.88 | 5.97 | 6.38 | 6.55 | -1.73 |
| C[C@@H](Oc1cc(-n2cnc3ccc(OCC4CCN(C)CC4)cc32)sc1C(N)=O)c1ccccc1C(F)(F)F | 1.19 | -0.27 | 0.01 | 0.08 | 0.43 | 29.1 | 74.7 | 11.4 | 56.7 |  |
| NS(=O)(=O)c1ccc(-c2cc3ccncc3cc2OCc2ccccc2)cc1 | 6.71 | 4.49 | 3.72 | 2.78 | 5.92 | 5.08 | 7.76 | 5.7 | 5.97 | 0.92 |
| NC(=O)c1cccc(Nc2nccc(Nc3cccc(F)c3)n2)c1 | 44.9 | -0.23 | 1.42 | 6.07 | 33.3 | 0.59 | 12.2 | 1.63 | 6.4 | -0.81 |
| COc1cccc(-n2nc(C)c3c(N/N=C(\C)c4ccncc4)ncnc32)c1 | 4.83 | -0.14 | -0.11 | 1.43 | 6.12 | 1.29 | 1.63 | 1.78 | 3.56 | -0.95 |
| Nc1nccc(C#Cc2cncnc2Nc2ccc(OCc3cccc(F)c3)c(Cl)c2)n1 | 5.46 | 2.67 | 4.4 | 6.95 | 6.41 | 6.4 | 10.4 | 6.63 | 7.32 | -1.78 |
| Nc1nccc(-c2c(-c3ccc(F)cc3)nn3cc(C(F)(F)F)ccc23)n1 | 2.37 | 1.8 | 0.93 | 1.74 | 1.52 | 0.23 | -0.05 | -0.79 | -0.81 | 0.43 |
| CCOc1nccc2c1nc(-c1nonc1N)n2CC | 14.3 | 3.44 | 3.14 | 5.33 | 13.8 | 12.1 | 22.7 | 11.4 | 21.8 | 0.4 |
| CN(C)C(=O)O[C@@H]1CN[C@@H](C#Cc2cc3ncnc(Nc4ccc(OCc5cccc(F)c5)c(Cl)c4)c3s2)C1 | 6.27 | -0.21 | 0.83 | 2.49 | 6.17 | -1.32 | 0.53 | -2.45 | -0.68 | 0.14 |
| CS(=O)(=O)Nc1cccc(-c2ccc3c(NC(=O)C4CC4)n[nH]c3c2)c1 | 6.35 | 0.37 | 0.96 | 1.34 | 6.69 | 3.33 | 4.09 | 3.45 | 4.09 | -3.32 |
| CCS(=O)(=O)c1ccc(OC)c(Nc2nccc(N(C)c3ccc4c(C)n[nH]c4c3)n2)c1 | 15.6 | 4.63 | 5.1 | 3.64 | 11.7 | 4.2 | 5.13 | 4.58 | 5.24 | -2.14 |
| NS(=O)(=O)c1ccc(Nc2cc(-c3cccc(O)c3)n[nH]2)cc1 | 17.6 | 7.97 | 5.67 | 8 | 18.6 | 9.01 | 16.1 | 8.2 | 13.4 | -1.36 |
| NC(=O)c1sc(-n2cnc3ccccc32)cc1OCc1ccccc1Br | 11.3 | 3.81 | 4.35 | 5.6 | 9.1 | 1.82 | 7.07 | 4.03 | 5.83 | -1.18 |
| COc1cc2ncnc(Nc3ccc4c(cnn4Cc4ccccc4)c3)c2cc1OC | 9.55 | 3.32 | 2.12 | 7.38 | 9.64 | 3.42 | 7.03 | 2.19 | 5.68 | -0.63 |
| ON=C1CCc2cc(-c3nc(C4CCNCC4)[nH]c3-c3ccncc3)ccc21 | 21.5 | 0.2 | 2.1 | 4.01 | 18.4 | 2.4 | 3.87 | 1.63 | 2.8 | 0.5 |
| CN(C)CCCn1c(-c2nonc2N)nc2cnccc21 | 6.52 | 4.6 | 3.75 | 5.65 | 6.29 | 4.23 | 4.03 | 3.78 | 4.52 | -1.82 |
| CC(C)c1ccc2c(c1)NC(=O)/C2=N/Nc1ccc(S(N)(=O)=O)cc1 | 62.3 | 0.83 | 1.72 | 10.1 | 48.9 | 1.52 | 11.2 | 1.12 | 9.13 | -0.9 |

| SMILES | inhibition [1] [%] | inhibition [2] [%] | inhibition [3] [%] | inhibition [4] [%] | inhibition [5] [%] | inhibition [6] [%] | inhibition [7] [%] | inhibition [8] [%] | inhibition [9] [%] | inhibition [10] [%] |
| --- | --- | --- | --- | --- | --- | --- | --- | --- | --- | --- |
| Cc1ccc(O)cc1Nc1ccnc2ccc(S(C)(=O)=O)cc12 | 35.1 | 7.84 | 8.37 | 10.4 | 30.5 | 4.65 | 8.35 | 5.45 | 8.06 | -0.99 |
| Cc1cc(Cl)cc2c1NC(=O)C2=NNc1ccc(S(N)(=O)=O)cc1 | 56.5 | 3.39 | 2.09 | 10 | 42.5 | 4.01 | 7.11 | 3.69 | 6.48 | 0.59 |
| Nc1ccc(C#Cc2cncnc2Nc2ccc(OCc3cccc(F)c3)c(Cl)c2)cc1 | 0.49 | 2.6 | 3.23 | 3.73 | 1.66 | 2.07 | 2.02 | 3.2 | 4.05 | -0.87 |
| CCn1c(-c2nonc2N)nc2c(C#CC(C)(C)O)nc(OCCNC)cc21 | 6.25 | 3.55 | 3.92 | 5.45 | 5.87 | 3.15 | 6.97 | 5.27 | 7.27 | -3.54 |
| OCc1ccc(-c2nc(-c3ccccn3)c(-c3ccc4c(c3)OCO4)[nH]2)cc1 | 6.4 | 5.12 | 4.13 | 5.77 | 7.23 | 6.59 | 6.27 | 8.49 | 4.84 | -1.45 |
| COc1cccc(-n2ncc3c(N/N=C/c4ccc(S(C)(=O)=O)cc4)ncnc32)c1 | 59.4 | 1.79 | 1.58 | 13.4 | 50.3 | 1.66 | 4.3 | 0.59 | 2.91 | 1.71 |
| Cc1ccc(NC(=O)CC2CC2)cc1-c1ccc(C(=O)NCC2CC2)cc1 | 9.33 | 3.69 | 2.73 | 2.74 | 5.47 | 5.3 | 8.01 | 4.49 | 5.72 | 0.36 |
| COC(=O)c1ccc2c(c1)C(=Cc1cc(Br)c(O)c(Br)c1)C(=O)N2 | 84.7 | 3.31 | 5.79 | 26.4 | 75.2 | 3.54 | 19 | 4.78 | 19.5 | 1.49 |
| COc1ccc(-c2nn3ncccc3c2-c2ccnc(Nc3cccc(C(F)(F)F)c3)n2)cc1 | 4.62 | 1.9 | 2.55 | 5.18 | 5.08 | 1.69 | 2.89 | 4.76 | 5.12 | -0.3 |
| O=C1Nc2ccccc2/C1=C/Nc1ccc2[nH]c(=O)[nH]c2c1 | 75.4 | 8.19 | 6.88 | 17.4 | 64.3 | 18.1 | 67.2 | 15.5 | 59.4 | -1.35 |
| [O-][S+]1CCN(Cc2ccc(-c3ccc4ncnc(Nc5ccc(OCc6ccccc6)c(Cl)c5)c4c3)o2)CC1 | 3.32 | 2.1 | 3.29 | -0.23 | 1.36 | 0.8 | 1.83 | -0.27 | 0.41 | -0.67 |
| COC(=O)Nc1nc2cc(Oc3ccc(NC(=O)Nc4cccc(Br)c4)cc3)ccc2[nH]1 | 5.51 | 5.03 | 4 | 4.61 | 5.66 | 3.52 | 2.71 | 3.41 | 3.92 | 0.49 |
| O=S(=O)(CCOCc1ccc(-c2ccc3ncnc(Nc4ccc(OCc5cccc(F)c5)c(Cl)c4)c3c2)o1)c1ccccc1 | 7 | 2.11 | 3.33 | 3.54 | 5.66 | 4.3 | 7.99 | 0.99 | 5.7 | -0.04 |
| Cc1nc(-c2ccccc2)n2nc(NCCCN3CCOCC3)ncc12 | 5.45 | 2.79 | 4.46 | 4.74 | 5.12 | 1.32 | 4 | 2.92 | 4.68 |  |
| FC(F)(F)c1ccc(-c2nn3ncccc3c2-c2ccnc(Nc3ccc4c(c3)OCCO4)n2)cc1 | 12 | 1.64 | -1.13 | 2.9 | 11.5 | 3.87 | 7.46 | 4.21 | 8.12 | 6.19 |
| COc1cc(Nc2nccc(-c3cnn4ncccc34)n2)cc(OC)c1 | 78.9 | 3.92 | 26.4 | 20.6 | 71.9 | 5.52 | 35.6 | 5.54 | 29.6 | 0.99 |
| Cc1ccc2c(-c3ccnc(Nc4ccc5c(c4)OCCO5)n3)c(-c3ccc(C(F)(F)F)cc3)nn2n1 | -0.58 | 1.89 | 1.58 | 0.81 | -1.31 | 0.92 | 3.55 | 0.03 | 2.76 | 1.07 |
